In PubChem BioAssay AID434959 (Broad Institute, 2010):
The whole screen tested about 30,000 compounds, of which about 110 (0.37%) were called active. This excerpt belongs to a sample that is enriched for actives. Unmarked numbers belong to inactive results.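 Rule for the calls: active = delta delta Cp rounded down to an integer at or above 3, about 3 SD of DMSO wells; inactive = the rest.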

Experiment: YB-1 transcript reduction by qRT-PCR – cell-based, fluorescence, primary screen (AID 434959);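 note: higher means less YB-1 transcript or more CDIP transcript relative to DMSO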
Details: U2OS, qRT-PCR YB-1 vs CDIP delta delta Cp, 16 h; hits give high values; zero = DMSO, each unit about twofold

Compound | delta Cp (YB-1 minus CDIP)
Cc1onc(-c2c(Cl)cccc2Cl)c1C(=O)N=S(C)(C)=O | -0.447
C[C@H]1CN([C@@H](C)CO)C(=O)Cc2cc(NC(=O)CCCN(C)C)ccc2O[C@@H]1CN(C)Cc1ccc(-c2ccccc2)cc1 | -1.08
O=C1C2CC3CC1CC(C(=O)O)(C3)C2 | 0.106
Cc1cc(C(=O)Nc2cccc3c2O[C@@H](CN(C)C(=O)Nc2ccc4c(c2)OCO4)[C@H](C)CN([C@@H](C)CO)C3=O)n(C)n1 | -0.0832
CC(C)(C)C(=O)CSc1nc2ccccc2c(=O)n1CC1CC1 | -0.316
CCC/C=C/C(=O)OC1C(O)C23C(O)OC4(CCC5C6(C)CCC(OC7OC(C(=O)O)C(O)C(OC8OC(CO)C(O)C(O)C8OC8OC(C)C(O)C(O)C8OC8OCC(O)C(O)C8O)C7OC7OC(CO)C(O)C(O)C7O)C(C)(C)C6CCC5(C)C4(C)CC2OC(C)=O)C3CC1(C)C (stereo not drawn) | 3.51 (active)
C[C@H]1CN([C@@H](C)CO)C(=O)CCCn2cc(nn2)CO[C@H]1CN(C)C(=O)Nc1ccc(F)cc1 | -0.241
COc1ccc(S(=O)(=O)Nc2ccc3c(c2)C(=O)N([C@H](C)CO)C[C@@H](C)[C@@H](CN(C)CC2CCCCC2)O3)cc1 | 0.268
Cc1noc(C)c1S(=O)(=O)N(C)C[C@H]1OCc2cn(nn2)CCCC(=O)N([C@H](C)CO)C[C@H]1C | 0.0461
C[C@H](CO)N1C[C@H](C)[C@H](CN(C)S(=O)(=O)c2ccc(C#N)cc2)Oc2ncc(-c3cccc(F)c3)cc2C1=O | 0.397
C[C@@H]1CN([C@H](C)CO)C(=O)CCCn2cc(nn2)CO[C@@H]1CN(C)Cc1ccccc1C(=O)O | -0.246
C[C@H]1CN([C@@H](C)CO)C(=O)c2cccc(NS(=O)(=O)c3ccc(Cl)cc3)c2O[C@H]1CN(C)Cc1ccc2c(c1)OCO2 | 0.321
C/C(=C\CC[C@H](CO)[C@@H]1CC[C@]2(C)C3=C(CC[C@@]12C)[C@@]1(C)CCC(=O)C(C)(C)C1CC3)C(=O)O (stereo partly drawn) | -0.0322
COc1ccc(S(=O)(=O)N(C)C[C@@H]2Oc3ccc(NC(=O)CCC(F)(F)F)cc3C(=O)N([C@@H](C)CO)C[C@@H]2C)cc1 | -0.166
COc1ccc2c(c1)C(=O)CC(c1ccccc1)O2 (stereo not drawn) | -0.382
Cc1noc(C)c1NC(=O)Nc1ccc2c(c1)C(=O)N([C@@H](C)CO)C[C@@H](C)[C@H](CN(C)C(=O)NC(C)C)O2 | -0.101
CC(C)NC(=O)Nc1ccc2c(c1)CC(=O)N([C@H](C)CO)C[C@@H](C)[C@H](CN(C)S(=O)(=O)c1ccccc1)O2 | 0.113
C[C@@H]1CN([C@@H](C)CO)C(=O)c2cccc(NC(=O)CCCCCC(=O)Nc3ccccc3N)c2O[C@@H]1CN(C)CC1CCCCC1 | -0.278
C[C@@H]1CN([C@@H](C)CO)C(=O)CCCn2nncc2CO[C@H]1CN(C)Cc1ccc(C(F)(F)F)cc1 | -0.415
O=C(N/N=C/c1ccc([N+](=O)[O-])s1)c1ccccc1O | 0.165
C/C=C(/C)C(=O)O[C@H]1CC(C)(C)C[C@H]2C3=CCC4[C@@]5(C)CC[C@H](O[C@@H]6O[C@H](C(=O)O)[C@@H](O[C@@H]7O[C@H](CO)[C@H](O)[C@H](O)[C@H]7O[C@@H]7O[C@H](CO)[C@@H](O)[C@H](O)[C@H]7O)[C@H](O)[C@H]6O[C@@H]6O[C@@H](C)[C@H](O)[C@@H](O)[C@H]6O)C(C)(C)C5CC[C@@]4(C)[C@]3(C)[C@@H](O)[C@@H](O)[C@@]12CO (stereo partly drawn) | 10.3 (active)
COC(=O)CCCCCCC(=O)N/N=C/c1ccc(C(=O)O)cc1 | -0.219
CNC[C@H]1Oc2ccc(NS(=O)(=O)c3ccc(F)cc3)cc2C(=O)N([C@@H](C)CO)C[C@@H]1C | -0.0588
CC1(C)CC[C@]2(C(=O)O[C@@H]3O[C@H](CO)[C@@H](O)[C@H](O)[C@H]3O)CC[C@]3(C)C(=CCC4[C@@]5(C)CC[C@H](O[C@@H]6O[C@H](C(=O)O)[C@@H](O[C@@H]7OC[C@H](O)[C@H](O)[C@H]7O)[C@H](O)[C@H]6O)C(C)(C)C5CC[C@]43C)C2C1 (stereo partly drawn) | 0.0826
COc1ccc(CN(C)C[C@H]2Oc3c(NS(=O)(=O)c4ccccc4)cccc3C(=O)N([C@H](C)CO)C[C@@H]2C)cc1 | 0.263
COc1ccc(C#Cc2ccc3c(c2)[C@]2(C(=O)N3)[C@H](c3ccccc3OCCO)N3[C@H](c4ccccc4)[C@H](c4ccccc4)OC(=O)[C@H]3[C@@H]2C(=O)N2CCCCCCC2)cc1 | 0.00142
C/C=C(/C)C(=O)O[C@H]1CC(C)(C)C[C@H]2C3=CCC4[C@@]5(C)CC[C@H](O[C@@H]6O[C@H](C(=O)O)[C@@H](O[C@@H]7O[C@H](CO)[C@H](O)[C@H](O)[C@H]7O[C@@H]7O[C@H](CO)[C@@H](O)[C@H](O)[C@H]7O)[C@H](O)[C@H]6O[C@@H]6O[C@@H](C)[C@H](O)[C@@H](O)[C@H]6O)C(C)(C)C5CC[C@@]4(C)[C@]3(C)[C@@H](OC(C)=O)[C@@H](O)[C@@]12COC(C)=O (stereo partly drawn) | -0.219

Compound | delta Cp (YB-1 minus CDIP)
C[C@@H]1CN([C@@H](C)CO)C(=O)Cc2cc(NC(=O)C3CCCCC3)ccc2O[C@@H]1CN(C)CC1CCCCC1 | 0.332
O=C(N/N=C/c1cc(F)ccc1O)c1ccccc1O | 0.293
O=C(CCCCCCC(=O)Nc1ccccc1O)N/N=C/c1ccc2c(c1)Cc1ccccc1-2 | 0.456
COc1cc(/C(C)=C/C(C)=C\C(=O)O)oc(=O)c1C | -0.492
C[C@@H]1CN([C@@H](C)CO)C(=O)CCCn2cc(nn2)CO[C@H]1CN(C)Cc1ccc(C(=O)O)cc1 | 0.212
COc1ccc(S(=O)(=O)Nc2ccc3c(c2)CC(=O)N([C@H](C)CO)C[C@@H](C)[C@@H](CN(C)S(=O)(=O)c2ccc(F)cc2)O3)cc1 | 0.215
C[C@H](CO)N1C[C@H](C)[C@@H](CN(C)Cc2ccc(Oc3ccccc3)cc2)OCc2cn(nn2)CCCC1=O | -0.14
COc1ccc2nc3c(nc2c1)C(=O)c1ccccc1C3=O | 0.188
C=CC(C)(O)CCC1(C)C2=C(C(OC(C)=O)C(OC(C)=O)C1C)C(C)(C)CCC2 (stereo not drawn) | -0.399
Cc1noc(C)c1NC(=O)N(C)C[C@H]1Oc2c(NS(=O)(=O)c3cccs3)cccc2C(=O)N([C@@H](C)CO)C[C@@H]1C | -0.0216
C[C@@H]1CN([C@H](C)CO)C(=O)Cc2cc(NS(=O)(=O)c3ccc(F)cc3)ccc2O[C@@H]1CN(C)S(=O)(=O)c1ccc(F)cc1 | -0.0534
CC1OC(OC2C(OC3C(O[C@H]4CC[C@@]5(C)C(CC[C@]6(C)C5CC=C5[C@@H]7CC(C)(C)C[C@@H](O)[C@]7(C)CC[C@]56C)C4(C)C)OC(C(=O)O)C(O)C3O)OC(CO)C(O)C2O)C(O)C(O)C1O (stereo partly drawn) | 0.299
C[C@@H]1CN([C@@H](C)CO)C(=O)CCCn2cc(nn2)CO[C@@H]1CN(C)C(=O)C1CCCCC1 | -0.464
CC(C)CSc1nnc(CSCc2nc(-c3ccc(Cl)cc3)cs2)n1C | 0.176
COc1ccc(C#Cc2ccc3c(c2)[C@]2(C(=O)N3)[C@H](C(=O)N3CCc4cc(OC)c(OC)cc4C3)[C@H]3C(=O)O[C@H](c4ccccc4)[C@H](c4ccccc4)N3[C@@H]2c2ccc(O)cc2)cc1 | 0.269
COc1ccc(NC(=O)N(C)C[C@H]2Oc3ccc(NS(=O)(=O)c4ccc(F)cc4)cc3C(=O)N([C@@H](C)CO)C[C@@H]2C)cc1 | 0.491
O=C(O)CCCCCCC(=O)NN=C1CCCCCC1 | -0.0992
COc1cc([C@H](Cc2ccccc2)NC(C)=O)oc(=O)c1 | 7.24 (active)
C=C1C2=CC(=O)O[C@@H](c3ccoc3)[C@]2(C)CCC1[C@@]1(C)C=CC(=O)C(C)(C)[C@@H]1CC(=O)OC (stereo partly drawn) | 0.366
CC(C)S(=O)(=O)NCC1CCN(Cc2cccc(OCCO)c2)CC1 | 0.112
CC1(C)CC[C@]2(C(=O)O)CC[C@]3(C)C(=CCC4[C@@]5(C)CC[C@H](OC6O[C@H](CO)[C@@H](O)[C@H](O[C@@H]7O[C@H](CO)[C@@H](O)[C@H](O)[C@H]7O)[C@H]6O)C(C)(C)C5CC[C@]43C)[C@@H]2C1 (stereo partly drawn) | -0.209
C[C@@H]1CN([C@@H](C)CO)C(=O)c2cc(NC(=O)c3ccncc3)ccc2O[C@H]1CN(C)S(=O)(=O)c1ccc(Cl)cc1 | -0.0147
COc1cccc(NC(=O)N(C)C[C@@H]2OCc3cn(nn3)CCCC(=O)N([C@@H](C)CO)C[C@H]2C)c1 | 0.0991
COc1ccc(NC(=O)N(C)C[C@@H]2Oc3ccc(NS(=O)(=O)c4ccc(OC)cc4)cc3CC(=O)N([C@H](C)CO)C[C@H]2C)cc1 | -0.353
Oc1cc2c(cc1O)CN(C(=S)NCCc1ccc(Cl)cc1)CCC2 | 0.367
C[C@@H]1CN([C@@H](C)CO)C(=O)Cc2cc(NC(=O)C3CCCCC3)ccc2O[C@@H]1CN(C)Cc1ccc(-c2ccccc2)cc1 | -0.443
